Measurements published in PubChem BioAssay AID651871 (Sanford-Burnham Center for Chemical Genomics, 2012).
Several values for one entry are separate records, joined by “and”; a condition that tells them apart may be missing. Equal values may be shown once.

Tested on: HL-1
Assay: cardiomyocyte survival under oxidative or metabolic stress – cell-based, panel, H9c2 and HL-1, ATP luminescence, set 2, SAR follow-up (AID 651871);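 note: cells exposed to stressor for 2 h before ATP readout; reference of the scale not given here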
Conditions: H9c2/HL-1 cardiomyocytes, 2-deoxyglucose stress, with 2-deoxyglucose; run 1, at 79 µM (top of the series)

| SMILES | activity (protection/inhibition) |
| --- | --- |
| COc1ccc2nc(-c3cc(OC)c(OC)c(OC)c3)cc(C(=O)NCC(=O)Nc3ccc(C(C)=O)cc3)c2c1 | 115% |
| CCOC(=O)c1cccc(NC(=O)CNC(=O)c2cc(-c3cc(OC)c(OC)c(OC)c3)nc3ccccc23)c1 | 101% |
| COc1ccc2c(c1OC)C(=O)N1c3ccccc3C(=O)N(Cc3cccc(Cl)c3Cl)C21 (stereo not drawn) | 41.2% and 40.9% and -9.68% |
